Records with an inconclusive call do not appear. Activity calls are given as the source filed them. Unless noted, the call rests on the fitted dose curve; in most records, active means well fitted curve in the direction sought with a large enough effect in the repeat runs; inconclusive means weak or mixed curves; inactive means no such curve, though single readings can be large; an effect the other way counts as inactive or inconclusive.
Assays:
[1] = qHTS assay to identify small molecule antagonists of the glucocorticoid receptor (GR) signaling pathway - cell viability counter screen (AID 720693); further: nearly all actives have a fitted effect of over 55% in size
[2] = qHTS assay for identifying genotoxic compounds that show differential cytotoxicity against isogenic chicken DT40 cell lines with known DNA damage response pathways - wild type cell line (AID 743012); further: nearly all actives have a fitted effect of over 60% in size
In short: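 300 wt DT40 cells/well; cpd (DMSO) pintool-transferred after ~0.5 h at 37 C/5% CO2; 40 h incubation; CellTiter-Glo added, 30 min RT; luminescence read.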

[3] = qHTS assay for identifying genotoxic compounds that show differential cytotoxicity against isogenic chicken DT40 cell lines with known DNA damage response pathways - Rev3 mutant cell line (AID 743014); further: nearly all actives have a fitted effect of over 55% in size; further: potency means the concentration at half of the fitted maximal effect
[4] = qHTS assay to identify small molecule antagonists of the androgen receptor (AR) signaling pathway - cell viability counter screen (AID 743033; further: nearly all actives have a fitted effect of over 45% in size)
[5] = qHTS assay to identify small molecule antagonists of the thyroid receptor (TR) signaling pathway (AID 743065); further: nearly all actives have a fitted effect of over 55% in size; further: potency means the concentration at half of the fitted maximal effect
In short: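 Antagonism measured as loss of luciferase signal in GH3 cells stably carrying a TRE-luciferase reporter, co-treated with compound and T3 (1 nM final) for 23.5 h at 37 C. Viability was read in the same well by CellTiter-Fluor.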

[6] = system: thyroid hormone receptor (rat, GH3 cells); assay: qHTS assay to identify small molecule agonists of the thyroid receptor (TR) signaling pathway (AID 743066; calls by dose curve; further: potency means the concentration at half of the fitted maximal effect)
[7] = qHTS assay to identify small molecule antagonists of the estrogen receptor alpha (ER-alpha) signaling pathway - cell viability counter screen (AID 743074; calls by dose curve; further: nearly all actives have a fitted effect of over 45% in size)
[8] = qHTS assay to identify small molecule antagonists of the estrogen receptor alpha (ER-alpha) signaling pathway using the BG1 cell line - cell viability counter screen (AID 743081);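 further: compound given together with 17beta-estradiol as the ER stimulus; series mostly up to about 70 µM; nearly all actives have a fitted effect of over 45% in size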
[9] = target: Aromatase (Homo sapiens) (UniProt P11511); assay: qHTS assay to identify aromatase inhibitors (AID 743083); further: series mostly up to about 70 µM; nearly all actives have a fitted effect of over 55% in size
Sequence of Aromatase (Homo sapiens) (P11511 whole entry, looked up): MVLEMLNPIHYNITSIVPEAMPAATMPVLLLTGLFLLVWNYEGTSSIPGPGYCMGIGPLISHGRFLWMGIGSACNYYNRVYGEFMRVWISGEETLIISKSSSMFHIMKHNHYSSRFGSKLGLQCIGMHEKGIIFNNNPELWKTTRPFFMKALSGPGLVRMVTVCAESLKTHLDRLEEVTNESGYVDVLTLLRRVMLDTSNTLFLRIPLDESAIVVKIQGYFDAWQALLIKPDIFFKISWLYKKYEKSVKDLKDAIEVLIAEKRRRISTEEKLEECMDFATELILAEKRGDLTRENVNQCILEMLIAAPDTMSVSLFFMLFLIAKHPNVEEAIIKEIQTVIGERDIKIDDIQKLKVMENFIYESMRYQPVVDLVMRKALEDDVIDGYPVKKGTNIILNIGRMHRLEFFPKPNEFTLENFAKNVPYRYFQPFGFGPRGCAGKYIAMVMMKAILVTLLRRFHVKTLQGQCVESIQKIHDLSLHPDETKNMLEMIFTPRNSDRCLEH

[10] = qHTS assay to identify small molecule antagonists of the androgen receptor (AR) signaling pathway using the MDA cell line - cell viability counter screen (AID 743041; further: nearly all actives have a fitted effect of over 45% in size)
In short: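 Using the breast carcinoma line MDA-kb2 AR-luc, test chemicals were co-incubated with R1881 for 16 h; CellTiter-Fluor reagent, added at 15.5 h, provided a fluorescence measure of live cells.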

[11] = qHTS assay to identify small molecule antagonists of the thyroid receptor (TR) signaling pathway - cell viability counter screen (AID 743064); further: nearly all actives have a fitted effect of over 50% in size; further: potency means the concentration at half of the fitted maximal effect
In short: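 In rat pituitary GH3.TRE-Luc reporter cells co-exposed to compound and 1 nM T3 for 23.5 h, cytotoxicity was assessed with CellTiter-Fluor in the same wells, read by fluorescence.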

[12] = target: Estrogen receptor (Homo sapiens) (UniProt P03372); assay: qHTS assay to identify small molecule antagonists of the estrogen receptor alpha (ER-alpha) signaling pathway (AID 743069; active means well fitted curve in the direction sought with a large enough effect in the signal ratio in the repeat runs, not every such curve was filed as active; the % refers to the signal ratio)
Sequence of Estrogen receptor (Homo sapiens) (P03372 whole entry, looked up): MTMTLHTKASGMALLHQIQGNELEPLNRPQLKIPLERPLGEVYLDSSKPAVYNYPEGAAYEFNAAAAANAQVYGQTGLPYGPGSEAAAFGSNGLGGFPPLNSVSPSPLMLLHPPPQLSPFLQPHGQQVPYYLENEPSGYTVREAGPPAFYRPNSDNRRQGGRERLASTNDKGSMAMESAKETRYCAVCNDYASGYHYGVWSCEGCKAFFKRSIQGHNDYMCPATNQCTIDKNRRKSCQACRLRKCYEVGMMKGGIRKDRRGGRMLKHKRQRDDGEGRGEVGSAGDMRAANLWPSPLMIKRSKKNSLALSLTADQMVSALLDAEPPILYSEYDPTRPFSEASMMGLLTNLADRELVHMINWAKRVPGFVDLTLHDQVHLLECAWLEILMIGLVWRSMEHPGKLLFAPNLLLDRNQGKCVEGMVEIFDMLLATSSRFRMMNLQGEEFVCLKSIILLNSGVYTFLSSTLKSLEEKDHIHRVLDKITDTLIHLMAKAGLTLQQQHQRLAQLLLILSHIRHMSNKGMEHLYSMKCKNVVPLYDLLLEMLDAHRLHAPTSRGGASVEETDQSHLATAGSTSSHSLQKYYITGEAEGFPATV
In short: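 Fluorescence intensity from a beta-lactamase FRET substrate served as the read-out. Cells: HEK293 with stably integrated ER-alpha-UAS-bla reporter. Agonist 17beta-estradiol was co-added with compounds; incubation 18 hr at 37C, substrate 2 hr at room temperature.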

[13] = target: Estrogen receptor (Homo sapiens) (UniProt P03372); assay: qHTS assay to identify small molecule agonists of the estrogen receptor alpha (ER-alpha) signaling pathway (AID 743075; calls by dose curve)
[14] = target: Estrogen receptor (Homo sapiens) (UniProt P03372); assay: qHTS assay to identify small molecule agonists of the estrogen receptor alpha (ER-alpha) signaling pathway using the BG1 cell line (AID 743079); further: nearly all actives have a fitted effect of over 20% in size; further: potency means the concentration at half of the fitted maximal effect
[15] = qHTS assay to identify small molecule antagonists of the estrogen receptor alpha (ER-alpha) signaling pathway using the BG1 cell line (AID 743080; calls by dose curve;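 further: BG1 cells stimulated with 17beta-estradiol alongside compound; nearly all actives have a fitted effect of over 25% in size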; further: potency means the concentration at half of the fitted maximal effect)
In short: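 Endogenous full-length ER-alpha in BG1-Luc-4E2 cells drives a stably integrated 4×ERE luciferase gene; compounds were tested against 17beta-estradiol over 21.5 h, with luminescence and multiplexed viability fluorescence recorded.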

[16] = qHTS assay for identifying genotoxic compounds that show differential cytotoxicity against isogenic chicken DT40 cell lines with known DNA damage response pathways - Rad54/Ku70 mutant cell line (AID 743015); further: nearly all actives have a fitted effect of over 60% in size; further: potency means the concentration at half of the fitted maximal effect
[17] = target: Androgen receptor (Homo sapiens) (UniProt P10275); assay: qHTS assay to identify small molecule antagonists of the androgen receptor (AR) signaling pathway (AID 743035; active means well fitted inhibition curve with a large enough effect in the signal ratio in the repeat runs, not every such curve was filed as active; the % refers to the signal ratio)
Sequence of Androgen receptor (Homo sapiens) (P10275 whole entry, looked up): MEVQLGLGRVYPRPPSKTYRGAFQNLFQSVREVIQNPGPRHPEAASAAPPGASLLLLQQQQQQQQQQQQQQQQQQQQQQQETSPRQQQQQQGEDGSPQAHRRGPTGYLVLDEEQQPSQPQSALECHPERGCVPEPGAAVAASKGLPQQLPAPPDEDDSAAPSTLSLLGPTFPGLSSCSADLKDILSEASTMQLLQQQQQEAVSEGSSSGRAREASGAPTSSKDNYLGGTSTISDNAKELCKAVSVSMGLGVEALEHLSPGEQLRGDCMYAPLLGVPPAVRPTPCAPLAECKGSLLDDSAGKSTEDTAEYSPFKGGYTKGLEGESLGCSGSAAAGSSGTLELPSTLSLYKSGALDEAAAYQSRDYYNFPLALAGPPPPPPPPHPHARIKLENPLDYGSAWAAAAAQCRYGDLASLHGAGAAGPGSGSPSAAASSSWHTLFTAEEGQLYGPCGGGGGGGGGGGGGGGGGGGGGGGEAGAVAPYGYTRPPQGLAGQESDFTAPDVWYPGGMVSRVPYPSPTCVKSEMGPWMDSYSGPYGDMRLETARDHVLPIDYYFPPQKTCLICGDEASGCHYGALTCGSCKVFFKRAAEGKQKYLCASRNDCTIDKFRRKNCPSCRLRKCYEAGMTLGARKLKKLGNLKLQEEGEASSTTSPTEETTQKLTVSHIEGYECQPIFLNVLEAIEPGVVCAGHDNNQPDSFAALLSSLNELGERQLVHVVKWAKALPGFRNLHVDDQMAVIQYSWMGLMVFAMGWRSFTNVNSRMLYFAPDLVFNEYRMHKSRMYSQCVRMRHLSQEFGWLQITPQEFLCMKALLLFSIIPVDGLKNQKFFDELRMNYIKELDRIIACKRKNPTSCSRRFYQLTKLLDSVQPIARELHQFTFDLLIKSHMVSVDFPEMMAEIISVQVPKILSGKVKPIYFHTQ
In short: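 In this cell-based reporter screen, compounds were tested in concentration series against R1881-activated HEK293 cells expressing beta-lactamase under UAS control; after 16 h at 37C, FRET substrate was added and fluorescence read 2 h later.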

[18] = target: Androgen receptor (Homo sapiens) (UniProt P10275); assay: qHTS assay to identify small molecule agonists of the androgen receptor (AR) signaling pathway (AID 743036; active means well fitted activation curve with a large enough effect in the signal ratio in the repeat runs, with a control signal flat, not every such curve was filed as active; the % refers to the signal ratio)
In short: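 Cell-based FRET reporter assay: HEK293 line with a UAS-beta-lactamase construct, compounds added in DMSO, 16 h exposure at 37C, then 2 h substrate step at room temperature and fluorescence intensity read.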

[19] = target: Androgen receptor (Homo sapiens) (UniProt P10275); assay: qHTS assay to identify small molecule agonists of the androgen receptor (AR) signaling pathway using the MDA cell line (AID 743040; further: nearly all actives have a fitted effect of over 20% in size)
In short: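 Stable MMTV-luciferase reporter in MDA-kb2 cells; note the promoter carries GR as well as AR response elements. 16 h compound treatment, 37C, 0% CO2; ONE-Glo luminescence endpoint.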

[20] = target: Androgen receptor (Homo sapiens) (UniProt P10275); assay: qHTS assay to identify small molecule antagonists of the androgen receptor (AR) signaling pathway using the MDA cell line (AID 743042; further: nearly all actives have a fitted effect of over 55% in size)
In short: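 Antagonist mode: compounds plus R1881 agonist added to MDA-kb2 AR-luc cells, incubated 16 h at 37C. Luciferase reporter luminescence quantified, with multiplexed CellTiter-Fluor readout for cell viability.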

Measured: Potency

CCCCCCCCCCCCCCCC/C=C/C1CC(=O)OC1=O (configuration not stated)
active: [5] 29.7 µM
inactive: [1] | [2] | [3] | [4] | [6] | [7] | [8] | [9]

CC(=O)c1c(C)cc(C(C)(C)C)cc1C
inactive: [1] | [2] | [3] | [4] | [10] | [11] | [5] | [6] | [7] | [8] | [9]

Nc1nc(Cl)cc(Cl)n1
not listed: [4] | [7] | [11] | [16] | [17] | [18] | [19] | [20]
inactive: all other assays above

CC12CCCC=C1C(=O)OC2=O (configuration not stated)
not listed: [3] | [4] | [11] | [12] | [13] | [14] | [15]
inactive: all other assays above

Nc1ccc(C(=O)NCC(=O)O)cc1
not listed: [3] | [4] | [17] | [18] | [19] | [20]
inactive: all other assays above

CCCCCCC(=O)c1ccccc1
inactive: [1] | [2] | [4] | [10] | [5] | [6] | [7] | [8] | [9]

Cc1nc2ccc(Cl)cc2[nH]1
not listed: [3] | [11] | [17] | [18] | [19] | [20]
inactive: all other assays above

CCOc1ccccc1OCCN[C@H](C)Cc1ccc(OC)c(S(N)(=O)=O)c1
inactive: [1] | [2] | [16] | [4] | [10] | [11] | [5] | [6] | [7] | [8] | [9]

CC(C)OCCO
inactive: [1] | [2] | [3] | [16] | [10] | [11] | [5] | [6] | [7] | [8] | [9]

CCCCCC(=O)CC
inactive: [1] | [2] | [16] | [4] | [11] | [5] | [6] | [7] | [8] | [9]

O=c1[nH]c(=O)c2cn[nH]c2[nH]1
inactive: [1] | [2] | [16] | [4] | [11] | [7] | [8] | [9]

CC(=O)Nc1ccc(S(=O)(=O)Nc2cc(C)on2)cc1
not listed: [4] | [11] | [17] | [18] | [19] | [20]
inactive: all other assays above

CC1(C)C(=O)C(C)(C)C1=O
not listed: [3] | [12] | [13] | [14] | [15]
inactive: all other assays above

BrCCOc1ccccc1
not listed: [3] | [4] | [5] | [6] | [17] | [18] | [19] | [20]
inactive: all other assays above

CC(C)=CCC/C(C)=C\C#N
inactive: [1] | [2] | [3] | [16] | [12] | [7] | [13] | [14] | [15] | [8] | [9]

CC(C)(C)C(=O)CCc1ccc(Cl)cc1
not listed: [4] | [10] | [11] | [17] | [18] | [19] | [20]
inactive: all other assays above

C[C@H]1COc2c(C3(N)CC3)c(F)cc3c(=O)c(C(=O)O)cn1c23
inactive: [1] | [2] | [3] | [16] | [10] | [11] | [7] | [8] | [9]

COC(=O)N/N=C/c1c[n+]([O-])c2ccccc2[n+]1[O-]
not listed: [3] | [16] | [17] | [18] | [19] | [20]
inactive: all other assays above

COc1cnc(NS(=O)(=O)c2ccc(N)cc2)nc1
not listed: [2] | [11] | [16] | [17] | [18] | [19] | [20]
inactive: all other assays above

CCCc1ccc(O)c(OC)c1
not listed: [1] | [17] | [18] | [19] | [20]
inactive: all other assays above

CC(C)(O)CCCC1=CCC(C=O)CC1 (configuration not stated)
active: [3] 65.2 µM | [14] 58.1 µM
inactive: [1] | [10] | [11] | [6] | [12] | [7] | [13] | [15] | [8] | [9]

NNC(=O)CCCCC(=O)NN
not listed: [2] | [8] | [10] | [17] | [18] | [19] | [20]
inactive: all other assays above

Cc1ccc(N)nc1
not listed: [1] | [11]
inactive: all other assays above

N#Cc1ccccc1C#N
not listed: [1] | [11]
inactive: all other assays above

CCCCCCCC(=O)N(C)C
not listed: [2] | [4] | [17] | [18] | [19] | [20]
inactive: all other assays above

O=C(O)COc1ccc2ccccc2c1
not listed: [2] | [4] | [10] | [17] | [18] | [19] | [20]
inactive: all other assays above

CCCCN=C(N)N=C(N)N
active: [15] 16.8 µM
not listed: [2] | [3] | [4] | [16] | [17] | [18] | [19] | [20]
inactive: all other assays above

CSC(=O)c1cccc2nnsc12
active: [3] 21.7 µM
not listed: [2] | [11] | [12] | [16] | [17]
inactive: all other assays above

C=C(C)C(=O)OCCOC1CC2CC1C1C=CCC21 (configuration not stated)
inactive: [1] | [10] | [11] | [5] | [6] | [7] | [8] | [9]

CCC(C)c1nccnc1OC (configuration not stated)
not listed: [2] | [16] | [17] | [18] | [19] | [20]
inactive: all other assays above

CCCCCCC(O)CO (configuration not stated)
not listed: [2] | [4] | [6] | [11] | [17] | [18] | [19] | [20]
inactive: all other assays above

CC(C)(C)NCC(O)COc1cccc2c1CCC(=O)N2 (configuration not stated)
inactive: [1] | [3] | [17] | [18] | [19] | [10] | [20] | [7] | [8] | [9]

CCNC(=O)C(C)OC(=O)Nc1ccccc1 (configuration not stated)
not listed: [2] | [10] | [11] | [16] | [17] | [18] | [19] | [20]
inactive: all other assays above

CN(C)CCc1c[nH]c2ccc(CS(=O)(=O)N3CCCC3)cc12
not listed: [1] | [17] | [18] | [19] | [20]
inactive: all other assays above

C=CC(C)(CCC=C(C)C)OC(=O)C(C)C (configuration not stated)
not listed: [1] | [17] | [18] | [19] | [20]
inactive: all other assays above

CC[C@@]1(c2ccccc2)NC(=O)N(C)C1=O
not listed: [1] | [17] | [18] | [19] | [20]
inactive: all other assays above

C[Si](C)(C)O[Si](O)(O)O
active: [3] 61.1 µM
not listed: [2] | [11] | [16] | [17] | [18] | [19] | [20]
inactive: all other assays above

CCO/C=C1\N=C(c2ccccc2)OC1=O
inactive: [1] | [10] | [6] | [7] | [8] | [9]
active: [16] 48.4 µM | [11] 68.3 µM

CN(C)c1cc(NC(=O)CNC(C)(C)C)c(O)c2c1C[C@H]1C[C@H]3[C@H](N(C)C)C(=O)C(C(N)=O)=C(O)[C@@]3(O)C(=O)C1=C2O
not listed: [2] | [3] | [10] | [11] | [18]
inactive: all other assays above

O=Cc1ccccc1S(=O)(=O)O
inactive: [1] | [3] | [16] | [4] | [10] | [11] | [5] | [7] | [9]
active: [6] 68.5 µM

COC(=O)/C=C(\C)CCC=C(C)C
not listed: [2] | [3] | [16] | [17] | [18] | [19] | [20]
inactive: all other assays above

CCCCCCCCCCCCCCBr
not listed: [2] | [4] | [17] | [18] | [19] | [20]
inactive: all other assays above
